Compounds with a hit are over-represented: about 2% of the library has one in this group of screens.
CHT allo act – human CHT allosteric activation; CHT-expressing cells, membrane potential dye, choline EC20; hits give high values; LV-AA mutant CHT in HEK293 cells; B-score at 10 µM; actives 0.49% (n = 310,000); AID 488977;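 active = initial fluorescence not abnormally high and integrated response B-score, plate-corrected, over 3 SD above library mean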
EP2 modulator – EP2 receptor (human) modulation; actives 0.83% (n = 260,000); P43116; induction, % at 25 µM; EP2-expressing cells, cAMP HTRF FRET, PGE2 co-stimulation; AID 940;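 active = compounds whose cAMP rise, as percent of the full-agonist control response, exceeds 60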;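 also: rat C6 glioma line stably carrying human EP2 under a CMV promoter; the protocol text gives 20 µM as final concentration; 100% = response of wells given 1 µM PGE2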
Target sequence (P43116 whole entry, looked up): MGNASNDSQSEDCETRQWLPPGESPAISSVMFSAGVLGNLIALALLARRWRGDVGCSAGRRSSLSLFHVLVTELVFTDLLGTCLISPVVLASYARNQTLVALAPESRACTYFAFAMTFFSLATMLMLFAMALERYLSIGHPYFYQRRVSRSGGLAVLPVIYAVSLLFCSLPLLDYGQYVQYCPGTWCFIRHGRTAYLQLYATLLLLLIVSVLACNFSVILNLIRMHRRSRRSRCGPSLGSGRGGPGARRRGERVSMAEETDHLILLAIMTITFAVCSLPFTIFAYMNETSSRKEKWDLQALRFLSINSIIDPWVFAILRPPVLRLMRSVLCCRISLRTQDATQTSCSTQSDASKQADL
CHT block – inhibitors of human choline transporter CHT. Q9GZV3. CHT-expressing cells, membrane potential dye, choline response; hits give low values. B-score at 10 µM. actives 0.86% (n = 310,000);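 active = B-score over 3 SD under the library average, and starting fluorescence ratio not unusually high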;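 also: choline stimulus applied at its EC90 after an EC20 pre-addition; B-score computed on integrated fluorescence ratio after choline addition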
PGE2 EP2 inh – inhibitors of human EP2 prostaglandin E2 receptor; AID 1422; inhibition, % at 25 µM; actives 0.52% (n = 260,000); C6 glioma cells expressing human EP2, cAMP TR-FRET; cells stimulated with saturating PGE2; P43116;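 active = percent inhibition above 40 after rounding to a whole number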;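 also: rat C6 glioma host cells with rolipram phosphodiesterase inhibitor present; the protocol text gives 20 µM as final concentration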
CHT act confirm – human CHT activation, confirmatory screen | shares compounds with CHT allo act | CHT-expressing cells, membrane potential dye fluorescence (FDSS); % of choline EC20–EC90 response window; HEK293 expressing CHT LV-AA mutant; choline added at its EC20 | activation, % at 10 µM | actives 91% (n = 2,500) | AID 504833;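 active = primary screen active, with duplicate mean activation above negative control mean plus 3 SD, cut at about 11% in these data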
HEK293 MP dye – CHT activator counter-screen hit in parental HEK293 cells | shares compounds with CHT allo act | membrane potential dye fluorescence (FDSS); measured after EC20 choline addition | ratio readout change at 10 µM, hits read low | actives 62% (n = 2,500) | AID 623908;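 active = duplicate-averaged ratio beyond 3 SD from buffer wells, up or down, though filed actives are nearly all decreases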
* = called active by the depositor; i = inactive; · = no result shown.

SMILES	CHT allo act	EP2 modulator	CHT block	PGE2 EP2 inh	CHT act confirm	HEK293 MP dye
CCN(CC)CCNc1nc2c(c(=O)n(C)c(=O)n2C)n1C/C=C(/C)Cl	i	13	i	12	68*	-42*
CCOc1ccc(CC(=O)NC(C)c2nc(-c3ccncc3)n[nH]2)cc1 (stereo unspecified)	·	-66	·	0	·	·
CC(C)/C(=N\[N+](C)(C)C)c1ccccc1	·	-10	·	10	·	·
O=C1c2cccc3cccc(c23)C(=O)N1CC1CCN(CC(O)COCc2ccc3c(c2)OCO3)CC1 (stereo unspecified)	i	-70	i	8	38*	-56*
Cc1cccn2c(=O)c(/C=C(\C#N)C(=O)NC3CCS(=O)(=O)C3)c(Oc3ccccc3Cl)nc12 (stereo unspecified)	i	·	i	·	8	-47*
Cc1cc(=O)c2c(O)c(O)ccc2o1	i	1	i	10	·	·
Cn1c(=O)c(C(=O)Nc2ccc(F)cc2)c(O)c2ccccc21	·	-251	·	12	·	·
O=C(CN1C(=O)[C@H]2CCCN2C(=O)c2ccccc21)NCCc1ccccc1	·	-16	·	5	·	·
CCN(CC)CCn1c2ccc(F)cc2c2nc(C)sc21	i	-10	i	12	27*	-63*
C(=N\Nc1ccc2nncn2n1)/c1ccccn1	i	-3	i	9	24*	-54*
Cc1sc2c(=O)n3c(nc2c1C(=O)NCCCN1CCOCC1)CCCCC3	6.9*	6	i	12	51*	-40*
Cc1c(CCOC(=O)c2cc([N+](=O)[O-])cc([N+](=O)[O-])c2)sc[n+]1CC(=O)c1ccccc1	i	-11	i	8	32*	i
Cn1c(-c2ccccc2)c(C=O)c2ccccc21	i	48	i	7	·	·
Cc1cc[n+]2cc(-c3cccc([N+](=O)[O-])c3)c(-c3cccc([N+](=O)[O-])c3)cc2c1	7*	1	i	9	65*	-84*
Cn1c(C(=O)NCCCN2CCc3ccccc3C2)cc2c(=O)n(C)c3ccccc3c21	i	-4	i	8	25*	-27*
CCOC(=O)Cn1c2c(c(=N)c3c1CCC3)CCC2	i	-16	i	3	23*	-48*
Cc1cc(C)cc(NC(=S)N2CCC(NC(=O)C(C)(C)C)CC2)c1	·	-6	·	10	·	·
CCN(CC)C(=O)C(=O)c1cn(CCOc2ccccc2)c2ccccc12	i	7	i	9	7	i
CC(NC(=O)CN(C)Cc1ccc(Br)cc1)c1ccccc1 (stereo unspecified)	8*	·	i	·	17*	i
O=C(NC1CCCC1)C(c1ccc(F)cc1)N(Cc1ccc(F)cc1)C(=O)c1ccn[nH]1 (stereo unspecified)	i	3	i	6	25*	i
CCCCNc1ncnc2c1cnn2-c1ccc(Cl)cc1	i	-6	i	9	·	·
CCOc1ccc(C(=O)Nc2ccc(S(=O)(=O)Nc3ncccn3)cc2)cc1OCC	·	12	·	10	·	·
Cc1cc(N/N=C/c2c[nH]c3ccccc23)c2ccccc2n1	i	-22	i	2	·	·
Cc1ccc2c(c1)N(CC(=O)O)C(=O)CO2	i	7	i	6	·	·
Cc1c(CCOC(=O)c2cc([N+](=O)[O-])cc([N+](=O)[O-])c2)sc[n+]1CCCCS(=O)(=O)[O-]	i	7	i	2	12*	-21*
SMILES	CHT allo act	EP2 modulator	CHT block	PGE2 EP2 inh	CHT act confirm	HEK293 MP dye
CCc1c(C)sc(NC(=O)c2ccoc2C)c1C(N)=O	i	·	i	·	·	·
CCOc1ccc(N/N=C(/C#N)C(N)=O)cc1	i	-9	i	11	·	·
COCCN(C(=S)Nc1ccc(OC)cc1)C(C)c1cccs1 (stereo unspecified)	8.1*	1	i	6	6	i
CCOC(=O)CNC(=O)CN(C(=O)c1snc(C(N)=O)c1N)c1cccc(OC)c1	·	-4	·	10	·	·
COc1ccc(N=Cc2c(O)n(-c3ccccc3)c(=O)[nH]c2=O)cc1	·	-8	·	8	·	·
Cc1[nH]c2ccccc2c1/C=N/Nc1ccc([N+](=O)[O-])cc1	i	-4	i	10	17*	i
O=C(COc1ccc2c(c1)oc(=O)c1ccccc12)NCC1CCC(C(=O)O)CC1 (stereo unspecified)	6.3*	·	i	·	32*	-20*
Cc1cc(C)nc(NC(=O)c2cnc3sccn3c2=O)n1	9.1*	-3	i	11	52*	-51*
CCOC(=O)N1CCN(c2nc(-c3cccs3)nc3ccccc23)CC1	6.7*	·	i	·	30*	i
O=S(=O)(O)c1cccc(N=Nc2c(O)ccc3ccccc23)c1	i	-7	i	2	33*	-39*
CC1CCc2cc(F)ccc2N1C(=O)CSc1nc2cc3c(cc2cc1C#N)OCO3 (stereo unspecified)	·	15	·	16	·	·
Cc1cc(NC(=O)CSc2ccc3nnc(-c4ccccn4)n3n2)no1	8.1*	-34	i	12	47*	-43*
CN1CCCC(n2nc(Cc3ccc(Cl)cc3)c3ccccc3c2=O)CC1 (stereo unspecified)	i	-15	i	13	44*	-30*
CCCCn1c(=N)n(CC(O)COc2ccccc2)c2ccccc21 (stereo unspecified)	i	-3	i	16	36*	i
COc1ccc(-c2nnc(SC(C)C(=O)NCc3ccc4c(c3)OCO4)n2Cc2ccco2)cc1 (stereo unspecified)	16*	34	i	7	62*	i
CCc1cccc(C)c1NC(=O)CN(C)Cc1ccc(Br)cc1	i	-12	i	6	24*	i
Cc1ccccc1SCC(=O)Nc1cc(C(F)(F)F)ccc1N1CCOCC1	i	·	i	·	36*	i
c1ccc(OCc2nc(-c3ccncc3)no2)cc1	i	-22	i	11	·	·
Cc1ccc2c(CN3CCN(CCO)CC3)cc(=O)oc2c1C	8.9*	6	i	6	54*	-59*
CC(C(=O)NCCCc1ccc(F)cc1)N1C(=O)NC(C)(C)C1=O (stereo unspecified)	·	-30	·	3	·	·
CCCN(CC(=O)Nc1c(C)cccc1CC)C(=O)SCC	i	22	i	13	·	·
c1ccc(CNc2nc(N3CCN(Cc4ccccc4)CC3)nc3ccccc23)cc1	i	26	i	10	·	·
CCC(C)(C(=O)NC1CCCCC1)N(C(=O)c1ccccn1)c1ccccc1 (stereo unspecified)	i	-2	i	6	·	·
COc1ccc(CN2CCc3c(nc(N4CCCC4)[nH]c3=O)C2)c(OC)c1	·	-15	·	·	·	·
